Data on 40 sequences can be found in the supplement of paper PMC6555819.

This assay concerns VDR:RXRa (NR concentration 270 nM, RXRa partner concentration 90 nM). The assay can be described thus: PBM binding z-score (relative to random genomic background probes); higher = stronger binding; sequences stand for … in GC…GCGATTGACAGCGTAGAATGAAGG
The method, then: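 Protein-binding microarray (Agilent 4x180K custom design, double-stranded 60-nt probes: 5' GC cap, 34-nt variable region, 24-nt constant primer region; full probe sequence given). Purified or IVT nuclear receptor:RXRα heterodimers (3:1 NR:RXRα, mostly 270:90 nM) or homodimers were incubated for 1 h in PBS with 2% milk and no ligand, then detected with Alexa488 antibodies. Fluorescence from o1-orientation probes (~5 replicates averaged) was converted to z-scores against 500 random hg19 background probes. Variable regions are seed direct-repeat (DR0–DR5) sites, all their single-nucleotide variants and half-site ablations.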
GCTAGTTGGTCAGTAAAAGGTCATACACCGGTCG: the PBM binding z-score came to 3.69.

Regarding GCTTACGGGTCGAAGGTTATAGCATGAATAGAAT, the PBM binding z-score turned out to be 2.02.

ATCTCTAGGTAAGCCTCAGTTCAGTGAAGAACGC had a PBM binding z-score of 0.546.

The sequence CCAGACAGGTGAGAAGATAACTCAGCCTCGATTA had a PBM binding z-score of 0.035.

ACTATTAGTTGAGAGGAGGGCAACCGATAGGTTG registered a PBM binding z-score of 0.152.

In the case of GTACCAAGGTGGATAGGTCGTTGATGAGTAGGCG, the PBM binding z-score is -0.168.

For ATATGTAGGTTACATCCGGGTCAGTCAGGCTATG, the PBM binding z-score worked out at 2.62.

The sequence TCAGACAGGTGAATGTAACTCAGGTACGCAGTCG had a PBM binding z-score of 0.512.

In the case of ACTAGCAGGCAAAGTTTGGGTCACTCAAACAAAG, the PBM binding z-score stood at 0.478.

The sequence CCGACTGGGGAAGAAAGGTTACCATACCATCCGG returned a PBM binding z-score of 0.522.

For the sequence CCAGACAGGTGAGAAGTTAACTCAGCCTCGATTA, the PBM binding z-score was -0.0797.

TATGCTAGGTCAACGATGGTCAGCTAATCTGCTA displayed a PBM binding z-score of 1.79.

Turning to CGTACAAGGTCAATGCTAGGTCAGTGAAAGCATT, the PBM binding z-score is 5.24.

In the case of CCTATTAGTTGACCATAAGGGGAACCGAAGCTCG, the PBM binding z-score was 0.632.

Turning to CCTACTGGGCCATCAGGTCATTAATATCAACGTT, the PBM binding z-score was determined as 1.49.

As for GATACAGGGTCAAGGCCAGTGTACGCGTATTGAT, the PBM binding z-score was 4.28.

Take TCGAGTAGGTTAGTAGGGGCATTCAGCCAACATA: the PBM binding z-score was 3.1.

For the sequence CCCAGTTGGTCAGGAGGTCACACACCGGATATGA, the PBM binding z-score was 3.96.

GCATATATGTAATACAAGGTGAAAGTCCGATTGT displayed a PBM binding z-score of 0.278.

Take TCTCGTAGGACACGAAGGTCAGAGCTTTCCAGAG: the PBM binding z-score was determined as 1.71.

For TCTATTAATTGATTAGGGCAACCGAAACAGCGGA, the PBM binding z-score amounted to 0.405.

TCTCGCAGGCCAGAGGGTCACTCAAGAGGTACGG displayed a PBM binding z-score of 1.79.

TCATATAGGTAAACAGGTGAAAGTCCGTAAGTTA: the PBM binding z-score stood at 1.27.

TCTTGTAGATCAGCAGGTTAGGAAAGCTGGCCAA yielded a PBM binding z-score of 0.153.

CAGCCTAGGTCAGGGCCGGTATAGGAGGAACGTT displayed a PBM binding z-score of 0.178.

The sequence CAAGACAGGTGAAAGGTAACTCAGTCTGGTACGC gave a PBM binding z-score of 0.87.

ATCGAAAGGTCGACGAGGTAAGTATACACCGTTT registered a PBM binding z-score of 4.59.

With CCGACTGGGGCAGAAGGGTTACCATACCATCCGG, the PBM binding z-score came to 0.121.

With TCGAGTAGGTTAGTCGGGGCATTGAGCCAACATA, the PBM binding z-score was 1.89.

Sequence CTACCAAGGTGAACAAGGTCGTTTATTACTATTC yielded a PBM binding z-score of 6.54.

Consider CATACAGTGTCAGCTAGGCCAGAGTAGGGACGGC, for which the PBM binding z-score is -0.152.

In turn, TCATATAGGTAAAAGGTGAACGTCGGTGTGGTAA returned a PBM binding z-score of 1.79.

The sequence CCGACTGGAGCAAAGGTTACCATACTCAGTACGA had a PBM binding z-score of 1.17.

TTAGCAAGGTGAAGGTCGTTGATCCCTCTGTAGA came in with a PBM binding z-score of 0.964.

In the case of TCGAGTAGGTTACCAATGGGGCATTCAACTTTCT, the PBM binding z-score was 0.521.

Turning to GCTGCTAGGTCAACTGATAGTCAGCTAAAGCTCG, the PBM binding z-score is 0.945.

Take TGAATGCGGTTATAAGATCAGGGAACGTTGCAAA: the PBM binding z-score is -0.0836.

CCTTACGGGTCAAGGTTCTAGCACGGGTGGTACG returned a PBM binding z-score of 3.1.

Consider CCGACTGCGGCAAGGTTACCATAACGCACAGCCA, for which the PBM binding z-score was found to be 0.302.

On to CGAACGAGGGCATGAGTTGATACCAAATGCCGAT, for which the PBM binding z-score stood at 1.83.
